BAZ2B block: BAZ2B (human) inhibition; 360,000 tested, 4.4% active; Q9UIF8; Potency, µM (series often up to 114 µM), for inactives: top-dose activity change, negative = inhibition, hits mostly inhibitors; AlphaScreen BAZ2B-H3K14Ac peptide displacement; note: potency is the fitted concentration of half-maximal effect; % is set by controls: 0 for no effect and ±100 for the full control effect; nearly all actives have a fitted effect of over 60% in size
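Complex of BAZ2B and biotin-H3K14Ac (50 nM apiece) forms over 30 min at RT, then faces library compounds up to 110 uM for another 30 min; AlphaScreen beads added, 20 min dark incubation, luminescence read.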
PI5P4Ka inh: PI5P4K alpha (human) kinase inhibition. PI5P4Kalpha enzyme, ADP-Glo luminescence, 60 min; active compounds read low. max response, %. 330,000 tested, 1.2% active; active = max response of -50% or lower; inconclusive = between -30% and -50%; inactive = -30% or higher; note: value at the top dose of about 77 µM; % is set by controls: 0 for no effect and ±100 for the full control effect
Target sequence (P48426 whole entry, looked up): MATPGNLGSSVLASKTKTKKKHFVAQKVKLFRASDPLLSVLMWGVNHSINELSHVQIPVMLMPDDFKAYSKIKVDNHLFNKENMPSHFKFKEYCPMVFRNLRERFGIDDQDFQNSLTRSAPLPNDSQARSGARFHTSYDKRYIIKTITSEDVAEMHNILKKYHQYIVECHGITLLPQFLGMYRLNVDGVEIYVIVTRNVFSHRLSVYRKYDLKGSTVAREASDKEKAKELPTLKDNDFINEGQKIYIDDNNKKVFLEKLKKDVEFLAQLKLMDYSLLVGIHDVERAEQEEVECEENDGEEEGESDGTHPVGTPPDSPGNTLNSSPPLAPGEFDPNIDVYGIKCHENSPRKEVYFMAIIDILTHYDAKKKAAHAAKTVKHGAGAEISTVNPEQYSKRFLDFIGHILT
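qHTS, 1536-well: enzyme/substrate mix, compound by pin tool, 5 microM ATP final; RT 60 min; ADP-Glo reagents 1 (45 min) then 2 (30 min); luminescence.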
HP1b chromo inh: HP1-beta chromodomain-methylated histone interaction inhibition. 390,000 tested, 0.56% active. P83916. AlphaScreen HP1-beta / biotin-H3K9me3 peptide binding. Potency, µM (series often up to 114 µM), for inactives: at the highest dose activity change, negative = inhibition, actives largely listed as inhibitors; note: potency is the fitted concentration of half-maximal effect; nearly all actives have a fitted effect of over 70% in size
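AlphaScreen: HP1-beta (50 nM) preformed 30 min with biotin-H3(1-18)K9me3 peptide (50 nM) in PBS pH 7.4, 0.01% Tween-20. Compound added for 30 min at RT, then streptavidin donor/nickel chelate acceptor beads (10 ug/mL) for 30 min.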
JMJD2A Tudor inh: blocks the human JMJD2A Tudor domain; Potency, µM (top dose mostly 114 µM), inactives show top-dose activity change, negative = inhibition, actives largely listed as inhibitors; 390,000 tested, 4.4% active; O75164; AlphaScreen JMJD2A-Tudor / H3K4me3 peptide binding; AID 504339; note: potency is the fitted concentration of half-maximal effect; % is set by controls: 0 for no effect and ±100 for the full control effect; nearly all actives have a fitted effect of over 50% in size
PLK1 PBD inh: PLK1 (human) polo-box domain binding inhibition; Potency, µM, for inactives: max response, negative = inhibition, hits mostly inhibitors; P53350; Plk1 PBD binding of FITC phosphopeptide, fluorescence polarization; 360,000 tested, 2.8% active; note: potency is the fitted concentration of half-maximal effect; series mostly up to about 57 µM; % is set by controls: 0 for no effect and ±100 for the full control effect; nearly all actives have a fitted effect of over 65% in size
G9a inh: G9a (human) methyltransferase inhibition; Potency, µM (doses to about 102 µM), for the others: at the top dose activity, negative = inhibition, usual class: inhibitors; 350,000 tested, 8.8% active; AID 504332; G9a H3K9 monomethylation, AlphaScreen, 2 h; note: potency is the fitted concentration of half-maximal effect; % is set by controls: 0 for no effect and ±100 for the full control effect; nearly all actives have a fitted effect of over 75% in size
Target sequence (Q96KQ7 913-1193 limits assumed): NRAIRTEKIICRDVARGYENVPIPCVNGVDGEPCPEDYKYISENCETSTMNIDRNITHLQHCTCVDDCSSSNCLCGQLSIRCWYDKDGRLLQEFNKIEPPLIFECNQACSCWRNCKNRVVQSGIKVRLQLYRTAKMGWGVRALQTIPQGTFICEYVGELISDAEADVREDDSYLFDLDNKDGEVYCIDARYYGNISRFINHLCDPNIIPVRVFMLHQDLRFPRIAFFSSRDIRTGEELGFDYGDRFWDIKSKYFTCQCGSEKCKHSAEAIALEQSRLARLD
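G9a (20 nM) preincubated 15 min RT with compounds, then 500 nM biotinylated H3K9 peptide and 20 uM SAM added; 2 h RT reaction. Monomethyl-H3K9 product detected by AlphaScreen with anti-H3K9me1 antibody, streptavidin donor and anti-rabbit IgG acceptor beads.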
Active calls of the source: *; ? = inconclusive; / = no result given; [ ] = dose if it differs, or a comment. Hits are enriched below; roughly 12% of the tested compounds scored in any of these assays. Unless noted, calls come from the whole dose curve; as a rule, active = well fitted curve in the direction sought with a large enough effect; inconclusive = small, poorly fitted or top-dose-only effect, or another doubt; inactive = no such curve, though single readings can be large; an effect the other way counts as inactive or inconclusive.

SMILES | BAZ2B block | PI5P4Ka inh | HP1b chromo inh | JMJD2A Tudor inh | PLK1 PBD inh | G9a inh
COc1ccc(N2CCN(CCNC(=O)CCS(=O)(=O)c3cccc4nsnc34)CC2)cc1 | ? | / | / | / | / | 45µM*
Cc1ccc(OC(=O)CN2C(=O)c3ccccc3C2=O)cc1C | 16% | 6 | 16% | -6% | -4% | 21%
COc1cc(/C=C/c2nc3ccccc3c(=O)[nH]2)cc(Br)c1O | ? | -1 | 28% | -8% | 27% | ?
O=C(Cc1cccc(NC(=O)C2CCCN(C(=O)C3CCCC3)C2)c1)Nc1ccc(C(=O)N2CCOCC2)cc1 (centres undefined) | / | 4 | 12% | 4% | -2% | /
CC(OC(=O)c1ccc2c(c1)S(=O)(=O)c1ccccc1C2=O)C(N)=O (centres undefined) | -9% | 0 | -7% | -13% | -1% | 45µM*
COc1ccc(NC2CCCN(Cc3cccc4cnccc34)C2)cc1 (centres undefined) | 45µM* | -3 | -11% | ? | 4% | 45µM*
CCCCN(C(=O)c1ccc(Br)o1)C1CCS(=O)(=O)C1 (centres undefined) | 8% | 3 | 38% | -4% | -1% | 50µM*
CC(C)C[C@H](NC(=O)CCn1nnc2ccccc2c1=O)C(=O)O | -2% | -11 | 16% | ? | 19µM* | -5%
COc1ccccc1NS(=O)(=O)c1ccc2[nH]c(=O)[nH]c2c1 | -26% | -7 | 69% | -1% | -8% | 18%
Cc1c(C(=O)N2CCOCC2)c(S(=O)(=O)Nc2cccc(Br)c2)c(C)n1C | -14% | -11 | ? | ? | 27µM* | /
COC(=O)C1(C)NC(c2ccccc2C)C2C(=O)N(c3ccc(F)cc3)C(=O)C21 (centres undefined) | -20% | 0 | 12% | ? | 30µM* | -7%[59 µM]
COc1ccccc1OCCOCCOc1ccc(C)cc1[N+](=O)[O-] | 5% | -2 | 29% | -19% | -8% | 3%[59 µM]
CCc1ccc(NC(=O)[C@H](C)NC(=O)C2CCN(C(=O)[C@@H](N)C(C)C)CC2)cc1 | -16% | -2 | 33% | -3% | -6% | 50µM*
CC(C)C1N(C(=O)CN2CCCCC2)CCN1S(=O)(=O)c1ccccc1 (centres undefined) | -3% | 4 | 30% | 1% | -1% | 12%
Cc1ccc(C(=O)N/C(=C/c2ccco2)C(=O)N2CCCCCC2)cc1 | -8% | 2 | -20% | -31% | -9% | 71µM*
O=C(C1=C(O)C(=O)N(Cc2ccco2)C1c1cccc(Cl)c1)c1ccco1 (centres undefined) | 5% | 1 | 25% | -21% | -9% | 54%
CC1CCCC(C)N1/N=C/c1ccc(O)c(O)c1 (centres undefined) | ? | ? | ? | 22µM* | -4% | 3.5µM*
Cc1c(Cl)cccc1-n1ncc(C(=O)N2CCc3ccccc3C2)c1C1CCN(C(=O)OC(C)(C)C)CC1 | -2%[57.1 µM] | / | 24% | -11% | / | -6%[59 µM]
Cc1ccccc1CN1CCCC(C(=O)N2CCCCC2)C1 (centres undefined) | 79µM* | -2 | ? | 22µM* | -14% | 25µM*
Oc1ccc(Br)cc1/C=N/n1c(C2CCCCC2)n[nH]c1=S | ? | -13 | -18% | ? | 27µM* | 50µM*
CC1CCc2c(sc3nnn(CCCCOc4ccc(Cl)cc4)c(=O)c23)C1 (centres undefined) | -24% | / | 74% | ? | / | 13µM*
COc1ccc(C(=O)c2c3ccc([N+](=O)[O-])cc3[n+]([O-])n2CCCC(N)=O)cc1 | 1% | 0 | 11% | -26% | -24% | 16%[2.33 µM]
O=C1CC(=Nc2ccc([N+](=O)[O-])cc2)NN1c1c(Cl)cc(Cl)cc1Cl | / | ? | / | / | -29% | /
CC(=NNC(=S)Nc1ccccc1Cl)c1ccccn1 | / | 23 | -32% | 56µM* | -5% | /
Nc1nonc1-c1noc(N2CCCCC2)n1 | 6% | 2 | 17% | -8% | -4% | ?
SMILES | BAZ2B block | PI5P4Ka inh | HP1b chromo inh | JMJD2A Tudor inh | PLK1 PBD inh | G9a inh
O=C1CCCc2[nH]c(=O)c(-c3nc(-c4cccc([N+](=O)[O-])c4)cs3)cc21 | 3% | / | 23% | -5% | / | 1%[59 µM]
COc1ccc(-n2nc([N+](=O)[O-])c(=NCCC3=CCCCC3)n2O)cc1 | 20µM* | 0 | 45µM* | 40µM* | -2% | 32µM*
O=[S@]1Oc2ccccc2-c2ccccc21 | / | 2 | 35% | -9% | 2.1µM* | /
CCN1c2ccccc2-c2nc(SCC(=O)Nc3cc(F)ccc3F)ncc2S1(=O)=O | 20% | / | 64% | -5% | / | 14%[59 µM]
CC(=O)C[C@H](O)CC(=O)[C@@H]1OC(=O)CCCCCc2ccccc21 | / | 11 | 58% | -14% | -3% | /
NC(=O)c1ccc2c(c1)S(=O)(=O)c1ccccc1C2=O | 9% | -7 | 38% | -12% | -1% | -1%[2.33 µM]
COc1ccc(-c2nsc(NC(=O)c3oc4cc(C)c(C)cc4c3C)n2)cc1 | 0% | / | 15% | -14% | / | -27%[59 µM]
Cc1ccc(C)c(N(C)C(=O)c2cn(C)c(=O)c3ccccc23)c1 | 4% | / | 30% | -14% | / | 4%[59 µM]
CSc1nnc(NC(=O)c2nc(S(=O)(=O)Cc3cccc(C)c3)ncc2Cl)s1 | 4% | -25 | 22%[57 µM] | ? | ? | 4.5µM*
CCOc1ccc(N(CC(=O)N/N=C/c2ccc(OC(C)C)cc2)S(C)(=O)=O)cc1 | 56µM* | 0 | 1% | ? | -8% | ?
COc1ccc(C2CC(=O)n3nc(C45CC6CC(CC(C6)C4)C5)nc3S2)cc1OC (centres undefined) | -10% | 11 | 4% | -7% | -8% | 11µM*
CC(C)=CC(=O)Oc1ccc(C(=O)N(C)c2ccccc2I)cc1 | / | / | 40% | -14% | / | /
CCc1cc(=O)oc2cc(C)cc(OCc3nn[nH]n3)c12 | 5% | 4 | 40% | -3% | 2% | 45µM*
CCN(CC)C(=O)C1=C(C)N(CCC2=CCCCC2)C(=O)C(CC(=O)NCc2ccco2)C1 (centres undefined) | / | 12 | / | / | -2% | /
Nc1nc(CN2CCN(c3ccccn3)CC2)nc(Nc2ccc(Cl)cc2)n1 | 50µM* | -7 | 13% | ? | -9% | 50µM*
Cn1cc(S(=O)(=O)N2CCCCC2)cc1C(=O)NCc1ccc(Cl)cc1 | -31% | / | -2%[57 µM] | -16% | / | -4%[59 µM]
CCOc1ccc(C2=C(C(C)=O)Sc3nnc(C)n3N2C(C)=O)cc1 | -14% | / | 13% | -17% | / | ?

Assay outcomes from PubChem.
